Measured values from the supplement of paper PMC12645437, “Orthogonal IMiD-Degron Pairs Induce Selective Protein Degradation in Cells” (ACS Chemical Biology, 2025).
The full ranking holds about 8,300 sequences; the median of “log2 fold change of degron read counts, EGFP-low vs EGFP+ sorted cells (limma voom), compound-induced degradation” is about -1.1, and the highest 2% start at about 3.2. For the sample, the highest values were picked, then their nearest neighbours and some sequences at random.

T1: CRBN, Q96SW2
T1 chain: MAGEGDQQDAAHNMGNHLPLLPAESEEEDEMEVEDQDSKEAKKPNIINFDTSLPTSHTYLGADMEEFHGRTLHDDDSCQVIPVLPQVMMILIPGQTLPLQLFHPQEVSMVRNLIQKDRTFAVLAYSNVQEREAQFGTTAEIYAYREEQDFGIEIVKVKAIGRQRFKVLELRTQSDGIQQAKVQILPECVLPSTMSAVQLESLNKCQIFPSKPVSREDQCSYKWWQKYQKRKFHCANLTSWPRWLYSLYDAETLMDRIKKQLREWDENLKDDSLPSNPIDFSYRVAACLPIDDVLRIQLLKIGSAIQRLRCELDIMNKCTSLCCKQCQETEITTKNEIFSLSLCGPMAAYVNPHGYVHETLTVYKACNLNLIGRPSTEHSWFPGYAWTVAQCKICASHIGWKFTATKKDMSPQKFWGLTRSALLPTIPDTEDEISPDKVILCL


Molecular target: T1, CRBN, Q96SW2
Experiment: log2 fold change of degron read counts, EGFP-low vs EGFP+ sorted cells (limma voom), compound-induced degradation; higher = more compound-induced degradation of the degron-EGFP fusion; degrons are variants of IKZF1/3 zinc finger 2; compound dose not given here
Settings: Jurkat, 18 h
[1] = compound: compound 19 (5-tert-butyl-thalidomide)
[2] = compound: compound 22 (5-morpholino-thalidomide)
[3] = compound: compound 33 (diphenyl IMiD analogue)
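Also: pooled lentiviral library of zinc finger degron-EGFP fusions in mCherry-positive Jurkat cells, FACS-sorted after compound exposure, with degron abundance counted by next-generation sequencing.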

Row | Sequence | log2 fold change of degron read counts [1] | log2 fold change of degron read counts [2] | log2 fold change of degron read counts [3] | log2 fold change of degron read counts (compound: thalidomide)
1 | FECPICGRRFTQKGNLLRHIKL [46F_47E_49P_50I_52G_53R_54R_55F_67L_, Q9UKT9] | -0.662 | -1.27 | 0.491 | 2.58
2 | FRCPQCGADFTQKGNLLRHIKL [46F_47R_49P_50Q_52G_53A_54D_55F_67L_, Q9UKT9] | -3.08 | -3.48 | -0.625 | -1.35
3 | LCCNQCGFCCTQKGNLLRHIKL [46L_47C_49N_50Q_52G_53F_54C_55C_67L_, Q9UKT9] | -1.92 | -2.67 | -1.9 | -2
4 | FDCDICGAFFTQKGNLLRHIKL [46F_47D_49D_50I_52G_53A_54F_55F_67L_, Q9UKT9] | -1.35 | -2.45 | -1.91 | -1.7
5 | LMCEICGFKCTQKGNLLRHIKL [46L_47M_49E_50I_52G_53F_54K_55C_67L_, Q9UKT9] | 0.00993 | -0.209 | 0.918 | 1.45
6 | FHCNQCGHMFTQKGNLLRHIKL [46F_47H_49N_50Q_52G_53H_54M_55F_67L_, Q9UKT9] | -2.28 | -2.39 | -2.58 | -2.2
7 | FYCPICGATFTQKGNLLRHIKL [46F_47Y_49P_50I_52G_53A_54T_55F_67L_, Q9UKT9] | 3.2 | 3.57 | 2.42 | 1.16
8 | FGCNICGATFTQKGNLLRHIKL [46F_47G_49N_50I_52G_53A_54T_55F_67L_, Q9UKT9] | 0.0778 | 1.89 | 1.52 | 0.109
9 | FLCDICGATFTQKGNLLRHIKL [46F_47L_49D_50I_52G_53A_54T_55F_67L_, Q9UKT9] | -1.67 | -1.74 | -0.434 | -0.565
10 | FYCNICGATFTQKGNLLRHIKL [46F_47Y_49N_50I_52G_53A_54T_55F_67L_, Q9UKT9] | 0.426 | 2.67 | 0.933 | -0.961
11 | FQCNICGATFTQKGNLLRHIKL [46F_47Q_49N_50I_52G_53A_54T_55F_67L_, Q9UKT9] | -0.501 | 1.47 | 1.42 | 3.87
12 | FTCPICGATFTQKGNLLRHIKL [46F_47T_49P_50I_52G_53A_54T_55F_67L_, Q9UKT9] | 0.225 | 2.5 | 2.28 | 2.88
13 | FWCPICGATFTQKGNLLRHIKL [46F_47W_49P_50I_52G_53A_54T_55F_67L_, Q9UKT9] | 2.22 | 3.57 | 1.64 | 0.523
14 | FLCPICGATFTQKGNLLRHIKL [46F_47L_49P_50I_52G_53A_54T_55F_67L_, Q9UKT9] | -1.02 | -0.515 | 1.48 | 1.68
15 | FCCDICGATFTQKGNLLRHIKL [46F_47C_49D_50I_52G_53A_54T_55F_67L_, Q9UKT9] | 0.685 | 1.05 | 1.24 | 0.177
16 | FDCPICGATFTQKGNLLRHIKL [46F_47D_49P_50I_52G_53A_54T_55F_67L_, Q9UKT9] | 1.59 | 0.119 | 1.11 | 1.68
17 | FQCDICGATFTQKGNLLRHIKL [46F_47Q_49D_50I_52G_53A_54T_55F_67L_, Q9UKT9] | -0.685 | 1.86 | 0.81 | 3.25
18 | FECPICGATFTQKGNLLRHIKL [46F_47E_49P_50I_52G_53A_54T_55F_67L_, Q9UKT9] | 0.0819 | -0.536 | 1.91 | 2.9
19 | FICPQCGADFTQKGNLLRHIKL [46F_47I_49P_50Q_52G_53A_54D_55F_67L_, Q9UKT9] | -3.68 | -2.36 | -1.84 | -2.04
20 | FFCPICGHLFTQKGNLLRHIKL [46F_47F_49P_50I_52G_53H_54L_55F_67L_, Q9UKT9] | -0.994 | -0.746 | -0.828 | -1.02
21 | LLCEICGFFCTQKGNLLRHIKL [46L_47L_49E_50I_52G_53F_54F_55C_67L_, Q9UKT9] | -0.357 | -0.957 | -0.00991 | 0.351
22 | FMCDICGAMFTQKGNLLRHIKL [46F_47M_49D_50I_52G_53A_54M_55F_67L_, Q9UKT9] | -1.51 | -1.89 | 0.647 | -1.45
23 | FGCPICGRQFTQKGNLLRHIKL [46F_47G_49P_50I_52G_53R_54Q_55F_67L_, Q9UKT9] | 2.87 | 0.813 | 0.341 | -0.4
24 | LECPICGFVCTQKGNLLRHIKL [46L_47E_49P_50I_52G_53F_54V_55C_67L_, Q9UKT9] | -0.508 | -0.452 | 1.81 | 2.84
25 | FRCPVCGAYFTQKGNLLRHIKL [46F_47R_49P_50V_52G_53A_54Y_55F_67L_, Q9UKT9] | -0.775 | 0.429 | 1.02 | 1.64
26 | LHCEICGFQCTQKGNLLRHIKL [46L_47H_49E_50I_52G_53F_54Q_55C_67L_, Q9UKT9] | 2.39 | 2.27 | 1.7 | 1.64
27 | LCCNQCGFNCTQKGNLLRHIKL [46L_47C_49N_50Q_52G_53F_54N_55C_67L_, Q9UKT9] | -2 | -2.61 | -2.13 | -1.77
28 | FTCDVCGARFTQKGNLLRHIKL [46F_47T_49D_50V_52G_53A_54R_55F_67L_, Q9UKT9] | 0.31 | 1.8 | 0.304 | 1.36
